For 102 compounds, cytotoxicity results are on record in PubChem BioAssay AID430 (Sanford-Burnham Center for Chemical Genomics, 2006).

Where “and” joins values, the source holds several entries; their conditions need not be identical. Equal values may be shown once. The whole screen tested about 63,000 compounds, of which about 1,100 (1.7%) were called active. No stated cut-off is given here; in the data, active means cytotoxicity above about 50%; inactive means the rest. Many of the other results were omitted from the sample, so actives are more common in it than they were. Results with a measured potency or affinity are listed apart. More than one record can exist for a structure, and the calls need not agree.

A short description of this assay: HPDE-C7 pancreatic duct cell viability loss – fluorescence, HTS (AID 430).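 Further: cells exposed to compound for 48 hours before viability readout; 0% = vehicle and 100% = reference cytotoxic drug.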 The note with it: HPDE-C7 pancreatic duct cells viability, at 10 µM, stronger effect = higher value.
Turning to `CC1Cc2ccccc2N1C(=O)c1ccc2c(c1)nnn2C` (configuration not stated), the cytotoxicity is -5.8% (inactive).
With `COc1ccc2[nH]c(=O)c(CN(C3CCCCC3)C(c3nnnn3Cc3ccco3)C(C)C)cc2c1` (configuration not stated), the cytotoxicity was 21.5% (inactive).
Then `COc1cccc(CNC(=O)c2nnn(CC(=O)Nc3ccc(C)c(C)c3)c2N)c1`, with 0.7% (inactive); and `CS(=O)(=O)N1CCc2cc(S(=O)(=O)Nc3ccc4oc5c(c4c3)CCCC5)ccc21`, with 80% (active).
Turning to `CC(=O)Nc1ccc(S(=O)(=O)N2CCSC2c2ccccc2Cl)cc1` (configuration not stated), the cytotoxicity is 3.4% (inactive).
For `c1ccc2c(c1)[nH]c1c(N3CCC4(CC3)OCCO4)ncnc12`, the cytotoxicity is -10.6% (inactive).
Regarding `CCN(CC)CCCNC(=O)C1CCN(C(=O)c2cc3sccc3n2Cc2ccc(F)cc2)CC1`, the cytotoxicity was 20.7% (inactive).
For `COc1ccc(-c2n[nH]c(C)c2-c2ccc(Cl)cc2)c(O)c1OC`, the cytotoxicity was -29.4% (inactive).
Take `CCCc1n[nH]c2c1C(=O)CC(C)(C)C2`: the cytotoxicity was 1.7% (inactive).
Then `O=C1NC(NS(=O)(=O)c2ccccc2)(C(F)(F)F)C(=O)N1Cc1cccnc1` (configuration not stated), with -8.4% (inactive); and `OCCN1CCN(c2ncnc3c2sc2nc(N4CCOCC4)c4c(c23)CCC4)CC1`, with 35.6% (inactive).
Then `COc1ccc2nc(-c3ccccc3)[nH]c2c1`, with -3.7% (inactive); and `CCN(CC)C(=O)CSc1nnc(-c2ccccc2)n1N`, with -1.9% (inactive).
Turning to `COc1cc(S(=O)(=O)Nc2cccnc2)ccc1F`, the cytotoxicity was -3.6% (inactive).
For the compound `Cc1[nH]nc(-c2ccc(O)cc2O)c1-c1ccc(Cl)cc1`, the cytotoxicity is 60.1% (active).
As to `C[C@]12CC[C@@H]3c4ccc(O)cc4CC[C@H]3[C@@H]1CCC2=O`, the cytotoxicity is 12.1% (inactive).
In the case of `Cc1ccccc1-c1noc(-c2cccs2)n1`, the cytotoxicity is -7.3% (inactive).
Then `COc1ccc(-n2nnnc2-c2cccc(OC)c2)cc1`, with 68.4% (active).
On to `Cc1cc(NCCOCCO)n2ncc(-c3ccc(Cl)cc3)c2n1`, for which the cytotoxicity is 65.6% (active).
`CCCc1nn(C)c2c1C(c1cccnc1)C(C#N)=C(N)O2` (configuration not stated): the cytotoxicity was 3.9% (inactive).
On to `N#C/C(C(=O)Oc1ccccc1)=C1\C=CC=CN1`, for which the cytotoxicity was 1.2% (inactive).
As to `O=C1CCC(=O)N1OCCOc1ccc2c(c1)CCC2`, the cytotoxicity was -1.4% (inactive).
In the case of `O=C(Nc1ccc(Nc2ccccc2)cc1)c1ccc(Br)o1` it was 76.8% (active).
`COc1ccc2nc(SCC(=O)NC(C)C)[nH]c2c1`: the cytotoxicity was -13.4% (inactive).
Take `CSc1nnc2c(n1)OC(C1CC=C(C)CC1)Nc1ccccc1-2` (configuration not stated): the cytotoxicity was 2.9% (inactive).
`Nc1c(C(=O)NCCN2CCOCC2)c2nc3ccccc3nc2n1-c1ccc2c(c1)OCO2`: the cytotoxicity is 1% (inactive).
Take `CC(C)Cn1c(N)c(C(=O)NCCN2CCOCC2)c2nc3ccccc3nc21`: the cytotoxicity was -16.3% (inactive).
Consider `Cc1nn(CCCC(=O)N2CCc3ccccc3C2)c(=O)c2cc3sccc3n12`, for which the cytotoxicity was -7.2% (inactive).
For the compound `COc1ccc(-n2nnnc2S(=O)(=O)Cc2ccc(C(=O)O)cc2)cc1`, the cytotoxicity was 4.8% (inactive).
Consider `C=CCn1c(NC(=O)c2ccccc2)c(C#N)c2nc3ccccc3nc21`, for which the cytotoxicity is 45.1% (inactive).
In the case of `CCCSc1nc(C)cc(=O)[nH]1` it was 1.4% (inactive); in that of `Cc1cc(=O)[nH]c(/N=C(\N)Nc2cccc3ccccc23)n1`, 0.5% (inactive); in that of `O=C(O)CSc1nnc(-c2ccccc2)o1`, 0.1% (inactive).
As for `Cc1nc(SCC(=O)NCc2ccco2)c2c3c(sc2n1)CCCC3`, the cytotoxicity was -4.3% (inactive).
Then `COc1ccccc1N1CCN(C(=O)c2ccc(CS(=O)(=O)c3ccccc3OC)o2)CC1`, with -8.2% (inactive); and `COc1ccccc1C(=O)Nc1nnc(-c2ccc(F)cc2)o1`, with 4.1% (inactive).
Then `Oc1ccc(-c2nc3cnccn3c2Nc2ccc3c(c2)OCCO3)cc1`, with 3.8% (inactive); and `CC(C)(C)c1cc(C(=S)N2CCN(CCO)CC2)cc(C(C)(C)C)c1O`, with -4.1% (inactive); and `Nc1c(C(=O)NCc2ccco2)sc2nc3c(cc12)C(=O)CCC3`, with 56.5% (active).
Consider `CC(C)c1[nH]nc2c1C(c1cccnc1)C(C#N)=C(N)O2` (configuration not stated), for which the cytotoxicity is -15.1% (inactive).
On to `CC(=O)NC(C)C12CC3CC(CC(C(=O)O)(C3)C1)C2` (configuration not stated), for which the cytotoxicity is -6.6% (inactive).
Take `COc1ccc2c(c1)C1(Nc3ccccc3C(=O)N1c1ccccc1)C(=O)N2` (configuration not stated): the cytotoxicity is -14.8% (inactive).
For the compound `Cc1cc(C)n2nc(C(=O)NCc3ccco3)nc2n1`, the cytotoxicity is 11.2% (inactive).
With `c1ccc2[nH]c(CSc3nnc(-c4ccncc4)o3)nc2c1`, the cytotoxicity is 3.2% (inactive).
In the case of `Nc1nc(Cl)nc2c1ncn2[C@H]1C[C@H](O)[C@@H](CO)O1`, the cytotoxicity was 7.4% (inactive) and 95.9% (active).
Turning to `CCOC(=O)C1=C(c2ccccc2)Nc2ncnn2C1c1ccccn1` (configuration not stated), the cytotoxicity is -3.2% (inactive).
Take `COc1ccc(N2CCN(C(=O)c3cn(C)c(=O)c4c3c3ccccc3n4C)CC2)cc1`: the cytotoxicity was 10.1% (inactive).
`CCn1c(Cc2ccccc2)nnc1SCC(=O)Nc1nc2ccccc2s1`: the cytotoxicity is -5% (inactive).
With `Cc1csc(SCC(=O)Nc2c(C)n(C)n(-c3ccccc3)c2=O)n1`, the cytotoxicity was 3.8% (inactive).
For the compound `CN1CCN(Cc2cc(COCc3ccccc3)c3cccnc3c2O)CC1`, the cytotoxicity is -9.2% (inactive).
As to `CN(C)C(=O)N1CCC(C(=O)NCc2ccccc2)CC1`, the cytotoxicity was -9.6% (inactive).
Then `Cc1nc(C)c(C(=O)C2=C(O)C(=O)N(CCN3CCOCC3)C2c2cccnc2)s1` (configuration not stated), with -12.6% (inactive); and `CCOC(=O)c1c(CN2CCN(C)CC2)n(C)c2cc(Br)c(OC)cc12`, with -10.2% (inactive); and `COc1cc(-c2csc(N3CCOCC3)n2)cc(OC)c1OC`, with 4.3% (inactive).
For the compound `Oc1ccccc1-c1nc(NCC2CCCO2)c2ccccc2n1` (configuration not stated), the cytotoxicity was 46.8% (inactive).
Consider `CCOC(=O)c1ccccc1NC(=O)Cn1c(-c2nonc2N)nc2ccccc21`, for which the cytotoxicity was 67.8% (active).
For `COc1ccc(C(=O)c2ccc(N3CCOCC3)cc2)c(OC)c1`, the cytotoxicity was 7.3% (inactive).
In the case of `CC(C)(C)c1ccc(C(O)CCCN2CCC(C(O)(c3ccccc3)c3ccccc3)CC2)cc1` (configuration not stated) it was 118% (active); in that of `CCOC(=O)c1cn(CC)c2ccc(S(=O)(=O)N3CC(C)CC(C)C3)cc2c1=O` (configuration not stated), -2% (inactive).
`O=C(Cn1c(CO)nc2ccccc21)Nc1cc(C(F)(F)F)ccc1N1CCOCC1`: the cytotoxicity was 5.6% (inactive).
In the case of `CCc1nnc(NC(=O)CSc2nc(C)c3c(c2C#N)CCCC3)s1` it was 76.3% (active); in that of `CN1CCN(C(=O)CSc2nc(-c3cccs3)ccc2C#N)CC1`, 15.3% (inactive); in that of `O=C(CN(Cc1ccc2c(c1)OCO2)C(=O)c1cnsn1)NC1CCCC1`, 7% (inactive).
Regarding `O=C(Nc1ccc2snnc2c1)N1CCN(c2ccccc2)CC1`, the cytotoxicity is -24.9% (inactive).
As to `CC1(C)CC(=O)c2cnn(-c3nc4ccccc4[nH]3)c2C1`, the cytotoxicity is -0.3% (inactive).
Then `Cc1onc(-c2ccccc2)c1C(=O)Nc1cc(C(F)(F)F)ccc1N1CCOCC1`, with 69.1% (active).
Regarding `COc1cccc(N2CCN(C(=O)CCn3c(=S)[nH]c4cc5c(cc4c3=O)OCO5)CC2)c1`, the cytotoxicity was -14.3% (inactive).
As to `CC(OC(=O)c1cccc(NS(C)(=O)=O)c1)C(=O)Nc1ccc(N2CCOCC2)cc1` (configuration not stated), the cytotoxicity was -30.2% (inactive).
Take `Clc1ccccc1-c1nnc2sc(-c3ccco3)nn12`: the cytotoxicity is -6.1% (inactive).
As for `COC(=O)c1ccc(Oc2cc(C)nc(SC)n2)cc1`, the cytotoxicity was 50.6% (active).
In the case of `Cc1cccn2c(=O)c3cc(C(=O)N4CCN(C(=O)c5ccco5)CC4)n(C)c3nc12`, the cytotoxicity was 3.5% (inactive).
Take `O=c1oc2ccc3ccccc3c2cc1-c1nnc(-c2ccccc2)o1`: the cytotoxicity is 13.4% (inactive).
Regarding `COCCOC(=O)c1[nH]c2c(c1C)C(=O)CC(c1ccc(F)cc1)C2` (configuration not stated), the cytotoxicity is 4.9% (inactive).
As to `CC(C)c1nnc(NC(=O)CCS(=O)(=O)c2nc(-c3cccs3)cc(C(F)(F)F)n2)s1`, the cytotoxicity is 87% (active).
Turning to `CC(C)(C)NC(=O)CSc1nsc(SCC(=O)NC(C)(C)C)c1C#N`, the cytotoxicity was 1.2% (inactive).
Take `COc1ccc(-c2cc(C(=O)N3CCN(c4ccccn4)CC3)c3ccccc3n2)cc1`: the cytotoxicity was 32% (inactive).
`CNC(=O)c1ccccc1NC(=O)c1c(O)c2c([nH]c1=O)CCCC2`: the cytotoxicity was 0% (inactive).
For `Fc1ccccc1CSc1nnnn1-c1ccc2c(c1)OCO2`, the cytotoxicity was -2% (inactive).
Take `CCCCc1cc(=O)oc2cc(C)c(CN3CCCC3)c(O)c12`: the cytotoxicity is -12.4% (inactive).
For the compound `CCOc1ccc(N(CC(=O)Nc2ccccc2C)S(=O)(=O)c2c(C)noc2C)cc1`, the cytotoxicity is 65.3% (active).
On to `O=C(CN1C(=O)C2CC=C(Cl)CC2C1=O)N1CCOCC1` (configuration not stated), for which the cytotoxicity is -3.5% (inactive).
Then `CCN(CC)CCNC(=O)Cn1nc(Cc2ccccc2)c2ccccc2c1=O`, with -4.7% (inactive); and `CCOc1ccc(NC(=O)c2oc3ccccc3c2NC(=O)C(C)C)cc1`, with 11.9% (inactive).
`COCCn1c(C(C)C)nc2oc3ccccc3c(=O)c2c1=O`: the cytotoxicity was -9.4% (inactive).
On to `OCC(CO)(CO)N=Cc1cc(Br)ccc1O`, for which the cytotoxicity was 8.1% (inactive).
For `COc1ccc(CN2CN(C(C)C)CSC2=S)cc1`, the cytotoxicity is 50.5% (active).
As to `CC(=O)C1=C(C)NC(SCC(=O)c2ccc(F)cc2)=C(C#N)C1c1ccco1` (configuration not stated), the cytotoxicity was 79.8% (active).
With `O=C(O)C1C2C=CC3(CN(Cc4ccco4)C(=O)C13)O2` (configuration not stated), the cytotoxicity was -6.3% (inactive).
Then `COc1ccc(C(=O)Oc2c(CN3CCOCC3)cc(Cl)c3cccnc23)cc1OC`, with 7.4% (inactive); and `COc1ccc(NC(=O)c2ccc(Cl)c(S(=O)(=O)N3CCc4ccccc4C3)c2)cn1`, with 86.5% (active); and `CC1CCCCN1C(=O)CSc1nnc(-c2ccco2)n1CC1CCCO1` (configuration not stated), with 3.9% (inactive).
Turning to `CCOC(=O)N1CCC(N2CCN(S(=O)(=O)c3ccc(NC(C)=O)cc3)CC2)CC1`, the cytotoxicity was -12.8% (inactive).
As to `Cc1nc(SCC(=O)Nc2c(C)n(C)n(-c3ccccc3)c2=O)n[nH]1`, the cytotoxicity is -18.3% (inactive).
Then `CCOc1ccc(C2C(C(=O)c3ccco3)=C(O)C(=O)N2Cc2cccnc2)cc1OC` (configuration not stated), with 7.1% (inactive); and `CCn1c(N)c(C(=O)NCc2ccco2)sc1=S`, with -6.5% (inactive).
In the case of `O=c1cc(-c2ccccc2)[nH]c2nc3ccccc3n12` it was 34.3% (inactive); in that of `CS(=O)(=O)N1CCc2cc(-c3csc(NC(=O)Cc4cccs4)n3)ccc21`, -7.8% (inactive).
Then `CC1CCN(S(=O)(=O)c2ccc3c(c2)c(=O)c(C(=O)NC2CCCC2)cn3C)CC1`, with 77% (active).
Regarding `CC(Oc1ccc(Cl)cc1Cl)C(=O)Nc1ccncc1` (configuration not stated), the cytotoxicity was -0.5% (inactive).
In the case of `COc1cc2c(O)c3c(c(-c4ccc5c(c4)OCO5)c2cc1OC)C(=O)OC3` it was 82.2% (active).
`Cn1c(-c2ccc(F)cc2)cnc1NCc1ccccc1`: the cytotoxicity was -16.5% (inactive).
In the case of `CCCCCn1c(CN2CCN(c3cccc(Cl)c3)CC2)nc2c1c(=O)[nH]c(=O)n2C`, the cytotoxicity is 43.9% (inactive).
